Compounds with a hit are over-represented: about 12% of the library has one in this group of screens.
ALDH1A1 block: ALDH1A1 (human) enzyme inhibition | P00352 | Purified ALDH1A1, NADH fluorescence, propionaldehyde substrate | Potency, µM (titrated, usually from 75.3 µM), hits mostly inhibitors | hit rate 7.3% among 220,000; active means well fitted inhibition curve with a large enough effect, not every such curve was filed as active; inconclusive means small, poorly fitted or top-dose-only effect, or another doubt; inactive means no such curve, though single readings can be large or run the other way
RORg inh: inhibitors of mouse ROR gamma transcriptional activity. P51450. Drosophila S2 Gal4-RORgamma UAS-luciferase reporter, 20 h. Potency, µM (doses to about 53.6 µM), usual class: inhibitors. hit rate 5.4% among 310,000; further: nearly all actives have a fitted effect of over 60% in size
Target sequence (P51450 whole entry, looked up, the tested form may be a part): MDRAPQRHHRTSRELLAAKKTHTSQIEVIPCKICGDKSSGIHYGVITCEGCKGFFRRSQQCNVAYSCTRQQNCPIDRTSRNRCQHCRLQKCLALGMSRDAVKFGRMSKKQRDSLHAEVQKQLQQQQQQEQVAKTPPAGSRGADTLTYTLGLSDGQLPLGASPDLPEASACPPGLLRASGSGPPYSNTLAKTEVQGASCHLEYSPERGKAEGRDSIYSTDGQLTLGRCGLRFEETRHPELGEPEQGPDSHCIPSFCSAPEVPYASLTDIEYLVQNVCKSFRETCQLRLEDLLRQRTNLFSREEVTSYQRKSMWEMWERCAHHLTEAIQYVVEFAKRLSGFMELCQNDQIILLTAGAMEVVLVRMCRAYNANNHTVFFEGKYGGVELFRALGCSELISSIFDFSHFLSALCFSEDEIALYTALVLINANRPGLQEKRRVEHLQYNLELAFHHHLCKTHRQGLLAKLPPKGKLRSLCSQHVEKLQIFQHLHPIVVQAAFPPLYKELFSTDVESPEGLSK
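Stable Schneider cell line, Gal4 DNA-binding domain fused to ROR gamma, UAS-luciferase. Cmpd 1 hr RT → CuSO4 700 uM final → 20 hr RT → luciferase reagent 10 min → luminescence.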
Sfp PPTase inh: Sfp phosphopantetheinyl transferase inhibition. Q9F4F7. AID 1490. Biochemical Sfp PPTase activity, qHTS. hit rate 3.5% among 310,000. Potency, µM, most hits filed as inhibitors;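 further: the enzyme is Sfp with the accession as filed and its product quenches rhodamine fluorescence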
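After 15 min at room temperature with compound, 15 nM Sfp received 5 uM rhodamine-CoA plus 12.5 uM BHQ-2-ybbR (50 mM Hepes pH 7.6, 10 mM MgCl2). Rate came from the fluorescence difference over 30 min, ex 525/em 598 nm.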
VP16 counter: Gal4-VP16 reporter inhibition counter-screen. Drosophila S2 Gal4-VP16 UAS-luciferase, luminescence, 20 h. Potency, µM (doses to about 53.6 µM), most hits filed as inhibitors. hit rate 3.5% among 310,000;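 further: Gal4-VP16 expression switched on by copper sulfate through the metallothionein promoter; nearly all actives have a fitted effect of over 50% in size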
PLK1 PBD block: PLK1 (human) polo-box domain binding inhibition | hit rate 2.8% among 360,000 | Plk1 PBD binding of FITC phosphopeptide, fluorescence polarization | Potency, µM, usual class: inhibitors | AID 720504; further: series mostly up to about 57 µM; nearly all actives have a fitted effect of over 65% in size
Numbers stand for hits; . = inactive; ? = inconclusive; / = no result shown; ! = a repeat was not active; [ ] = dose if it differs, or a comment. Unless noted, the call rests on the fitted dose curve; in most records, active means well fitted curve in the direction sought with a large enough effect; inconclusive means small, poorly fitted or top-dose-only effect, or another doubt; inactive means no such curve, though single readings can be large; an effect the other way counts as inactive or inconclusive.

SMILES	ALDH1A1 block	RORg inh	Sfp PPTase inh	VP16 counter	PLK1 PBD block
CC1=C(C(=O)N(C(C)C)C(C)C)CC(CC(=O)NC(c2ccccc2)c2ccccc2)C(=O)N1CCCN1CCCC1=O (stereo not drawn)	/	/	/	/	.
CC(C)CNc1nc2ncnc(N)c2[nH]1	.[13.5 µM]	/	/	/	/
COC(=O)c1ccccc1NC=C1C(=O)OC2(CCCCC2)OC1=O	?	.	.	.	4.23µM
COc1ccc(OCC(=O)Nc2ccc(N3CCCCC3)cc2)cc1	.	.	.	.	?
CCCCCC(=O)Nc1ccc(-c2csc(C)n2)cc1	?	?	.	.	.
CCN(CC)S(=O)(=O)c1ccc(N2CCOCC2)c(NC(=O)CCC2CCCCC2)c1	1.58µM	.	?	?	?
S=c1[nH]nc(-c2ccc(Cl)cc2)n1-c1ccc(Cl)cc1	/	7.1µM	.	7.1µM	?
CCCC(=O)NC(c1ccc2c(c1)OCO2)c1cc(Cl)c2cccnc2c1O (stereo not drawn)	.	1.4µM	.	1.3µM	.
O=C(COC(=O)COc1ccccc1[N+](=O)[O-])Nc1ccccc1Br	18µM	.[10 µM]	.	.	.
O=C(NC(=S)N1CCN(c2ccc(F)cc2)CC1)c1ccccc1	/	/	/	/	.
C[C@@H]1CN([C@H](C)CO)S(=O)(=O)c2ccc(-c3ccc(C#N)cc3)cc2O[C@H]1CN(C)C(=O)Nc1cc(F)ccc1F	/	/	/	/	.
CCOC(=O)c1ccc(NC(=O)c2nn(C)cc2Br)cc1	.	.	.	.	.
O=C(NNC(=S)Nc1ccc(F)cc1)C1CC1c1ccc(Cl)cc1 (stereo not drawn)	.	?	.	20µM	.
NC(CC(=O)NC(c1ccccc1)(c1ccccc1)c1ccccc1)C(=O)O (stereo not drawn)	.	.	?	.	.
Cc1nc(-c2coc3c(O)c(O)ccc3c2=O)cs1	.	.	?	.	/
CCCCNC(=O)C(NC(=O)c1ccc(-c2ccccc2)cc1)C(=O)c1ccccc1 (stereo not drawn)	/	/	/	/	.
Cc1cc(=O)oc2c1c(C)nn2-c1ccc(Br)cc1	?	.	.	.	?
CCCCN1C(=O)/C(=C/C=C2\Oc3ccccc3N2CC)SC1=S	?	.	.	.	.
COc1cccc(CN(C)C(=O)c2ccc(S(=O)(=O)Nc3cccc(C)c3C)cc2)c1OC	/	/	/	/	.
CCOC(=O)[C@]12CCC=C1N(Cc1cccc3ccccc13)C(=O)[C@H](CC(=O)NCC1CCCCC1)C2	/	/	/	/	.
CC(=NNC(=S)N1CCN(c2ccccn2)CC1)c1nccs1	/	/	/	/	.
O=C(Nc1cccs1)Nc1c(F)c(F)c(F)c(F)c1F	.	.[10 µM]	45µM	?	.
Cc1nnc(SCC(=O)N2c3ccccc3CC2C)[nH]c1=O (stereo not drawn)	11µM	.	.	.	.
Cc1ccc(S(=O)(=O)N2CCCC2C(=O)OCC(=O)Nc2ccc3c(c2)OCO3)cc1 (stereo not drawn)	.	.	.	.	.
COc1ccc(S(=O)(=O)N(C)C)cc1NCC(=O)Nc1ccc(Br)cc1F	11.2µM	.	.	.	.
SMILES	ALDH1A1 block	RORg inh	Sfp PPTase inh	VP16 counter	PLK1 PBD block
CCN(CC(=O)NC(C)(C)C)C(=O)COc1c(Cl)cc(Cl)c2ccc(C)nc12	?	1.3µM	.	3.2µM	.
C/C=C/c1ccc(OCCCNC)c(OC)c1	28µM	.	.	.	.
CCCCCc1cc(=O)oc2c(C(CCN3CCCC(C)C3)c3cc(OC)c(OC)c(OC)c3)c(OC)cc(OC)c12 (stereo not drawn)	/	.	.	.	.
CNC(=O)/C(C#N)=c1\s/c(=C/C(=O)OC)c(=O)n1-c1ccccc1	.	?	.	.	.
CC(NC(=S)NCc1ccccc1)C12CC3CC(CC(C3)C1)C2 (stereo not drawn)	?	2.8µM	.	?	.
OCCOCCN1CCN(C2=Nc3ccccc3Sc3ccccc32)CC1	.	.	50µM!	.	.
Cc1ccc(-c2ccc(/C=N/O)o2)cc1[N+](=O)[O-]	3.16µM	.	.	?	.
O=C(CNC1CCCCCC1)Nc1ccc(N2CCCC2)cc1	.	.	.	.	/
Cc1cc(C(F)(F)F)c(C#N)c(SCC(=O)Nc2nc3ccccc3s2)n1	.	?	.	.	.
Cn1c(=O)c(C(=O)COC(=O)c2cc(C3CC3)nc3ccccc23)c(N)n(Cc2ccccc2)c1=O	.	.	.	.	.
Cc1cc(NC(=S)NC(=O)C2CC2)ccc1Br	?	2.51µM	.	2.51µM	.
Cc1[nH]c(=O)[nH]c(=O)c1S(=O)(=O)N(CC(C)C)CC(C)C	.	.	.	.	.
Cc1nc2ccccc2n1CCc1nc2c3ccccc3nc(=S)n2[nH]1	.	3.55µM	50.1µM	10µM	.
CCN(CCNCC(O)COCc1ccc(Cl)cc1)c1cccc(C)c1 (stereo not drawn)	?	.	10µM	.	.
O=S(=O)(c1cccs1)N1CCN(CC(O)COc2cccc(Br)c2)CC1 (stereo not drawn)	20µM	.	.	.	.
Cc1ccc(C(=O)N/N=C\c2ccc(-c3ccc(Cl)cc3)o2)cn1	.	2.5µM	.	10µM	.
CN(C)S(=O)(=O)c1ccc2c(c1)Cc1cc(S(=O)(=O)N(C)C)ccc1-2	/	.	.	.	?
COc1ccc(OC)c(CN2C(=O)CN(S(C)(=O)=O)CC2(C)C(=O)NC(C)C)c1 (stereo not drawn)	/	/	/	/	.
CCCCCCCC#Cc1ccccc1/C=N/S(=O)c1ccc(C)cc1 (stereo not drawn)	20µM!	.[10 µM]	25µM	.[10 µM]	15µM
COc1ccc(/C=C/C(=O)Nc2c(C(=O)O)[nH]c3ccccc23)cc1OC	/	.	.	.	27µM
Cn1c(=O)n(Cc2ccccc2Cl)c(=O)c2c1[nH]c(=S)n2C	/	.	50µM	.	17µM
Cc1cc(NC(=O)OC(C)(C)C)c(-n2nnnc2C(C(=O)c2ccccc2)N2CCOCC2)cc1C (stereo not drawn)	/	/	/	/	.
Cc1ccc(OCCCCn2ccnc2)c([N+](=O)[O-])c1	1.6µM	.	56µM	.	.
COC(=O)c1cc(NC(=O)c2nccnc2C(=O)O)cc(C(=O)OC)c1	.	.	56µM	.	.
Cc1ccc(-n2ncc3c2CC(C)(C)CC3NC(=O)CCCN2CCCCC2=O)cc1 (stereo not drawn)	/	.	.	.	26.7µM
SMILES	ALDH1A1 block	RORg inh	Sfp PPTase inh	VP16 counter	PLK1 PBD block
Clc1ccccc1CSc1nnc(-c2ccccn2)n1Cc1ccco1	?	?	56µM	?	.
C/C(=N\OC(=O)c1ccc(Br)cc1)c1ccccn1	.	.	?	.	.
COc1cc(C)c(CNc2cccc(C)c2)cc1C	14µM	.	?	.	.
CC1(C)OC(c2ccccc2)=C/C(=C\C=N\NC(=O)c2ccncc2)O1	/	0.398µM	.	0.562µM	.
CC(=O)Nc1ccc(SCCCC(=O)c2ccccc2)cc1	/	.	.	?	13µM
COc1cc(C(=O)NC2CC(C)CC(C)(C)C2)cc(OC)c1OC (stereo not drawn)	/	/	/	/	.
COc1ccc(CN2CC(C(=O)N3CC(C)CC(C)C3)CC2=O)cc1 (stereo not drawn)	/	.	.	.	27µM
Cc1nnc2n1CCCCC2	/	.	.	.	.
